Drawing on PubChem BioAssay (NCATS), this text covers Potency for twelve molecules.

Common to all, as to experiment: qHTS profiling for inhibitors of Plasmodium falciparum proliferation (AID 504749); note: nearly all actives have a fitted effect of over 60% in size
Common to all, as to details: P. falciparum in erythrocytes, SYBR Green DNA, 72 h; series mostly up to 28.7 µM

One test concerns CP260. In short, it runs like this: (§1)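 SYBR Green fluorescence of parasite DNA, read after lysis and overnight dark incubation, measured growth over 72 h in erythrocyte culture at 0.3% parasitemia and 2.5% hematocrit. Data normalised to DMSO and 0.29 uM artemisinin, with plate-drift correction.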
In another test the test system is CP262. Summed up: as §1
A further test has as its system CP265. In short, it runs like this:
as §1

In the next test the test system is CP266. Summed up: as §1
The next test deals with CP269. Summed up:
as §1

Another test deals with CP286. Summed up:
as §1

Another test has as its system CP291. In short, it runs like this: as §1
For another test, the system named is CP297. In short, it runs like this: as §1
Another test has as its system CP305. Summed up: as §1
The subject of another test is CP315. In short, it runs like this:
as §1

A further test concerns CP329. In short, it runs like this:
as §1

The subject of another test is CP335. Summed up:
as §1

The next test concerns DFO2036. Summed up: as §1
The test system of the next test is DIV14. In short, it runs like this: as §1
For the next test, the system named is DIV17. In short, it runs like this: as §1
A further test concerns DIV30. In short, it runs like this:
as §1

The next test has as its system Dd2. Summed up: as §1
A further test concerns ECU. Summed up: as §1
The subject of the next test is CP268. In short, it runs like this: as §1
The next test deals with CP325. Summed up: as §1

Values joined by “and” are separate entries in the source; they are usually repeats but may differ in a detail not shown here. Identical values can stand only once. Results filed as inconclusive are left out. Where a structure was tested more than once in an assay, its records may differ in their call. Active and inactive are the calls of the source. Calls come from the whole dose curve; as a rule, active = well fitted inhibition curve with a large enough effect; inconclusive = small, poorly fitted or top-dose-only effect; inactive = flat fitted curve, though single readings scatter.
Potency is the fitted concentration of half-maximal effect.

For `CC(C)(C)c1cc(O)ccc1O`, the Potency in the test with CP260 was 6.31 µM (active); in the test on CP262 it was 12 µM (active) and inactive; in the test with CP265 it was 11.2 µM (active) and 12.6 µM (active); with CP269, 13.5 µM (active); in the test on CP286, 3.98 µM (active); in the test on CP291, 15.1 µM (active). For the same molecule, the Potency was 12 µM (active) in the test on CP297; 13.5 µM (active) with CP305; 5.36 µM (active) in the test with CP335; 8.91 µM (active) with DFO2036; 6.01 µM (active) and 12 µM (active) in the test on DIV14; 5.36 µM (active) with DIV17. For the same molecule, the Potency with DIV30 was 9.53 µM (active); in the test on Dd2, 4.47 µM (active); with ECU it was 7.94 µM (active). Besides, the Potency result with CP266, with CP315 and with CP329 was “inactive” each time.
As for `COC1=CC=C2[C@H]3Cc4ccc(OC)c5c4[C@@]2(CCN3C)[C@H]1O5`, the Potency entry with CP260, in the test with CP262, in the test on CP265, in the test on CP266, with CP268 and in the test with CP269 was “inactive” each time. Further, the Potency entry with CP286, in the test on CP291, in the test with CP297, in the test with CP305, with CP315 and in the test on CP325 was “inactive” throughout. Moreover, the Potency result with CP329, in the test on CP335, with DFO2036, with DIV14, with DIV17 and in the test with DIV30 was “inactive” each time. The Potency result in the test on Dd2 and with ECU was “inactive” each time.
In the case of `CCNC(C)Cc1cccc(C(F)(F)F)c1` (centres undefined), the Potency result in the test with CP260, in the test with CP262, with CP265, in the test with CP266, with CP268 and in the test with CP269 was “inactive” throughout. Also, the Potency result in the test with CP286, with CP291, in the test on CP297, with CP305, in the test on CP315 and in the test with CP325 was “inactive” each time. Moreover, the Potency entry in the test with CP329, in the test on DFO2036, in the test with DIV14, with DIV17, with DIV30 and with Dd2 was “inactive” throughout.
For the molecule `O=C(NCNC(=O)NC1C(=O)NC(=O)N1CO)NC1C(=O)NC(=O)N1CO` (centres undefined), the Potency result with CP260, in the test on CP262, with CP265, in the test with CP266, in the test on CP269 and in the test on CP286 was “inactive” each time. Besides, the Potency result in the test on CP291, with CP297, in the test on CP305, in the test on CP315, with CP325 and with CP329 was “inactive” each time. In addition, the Potency result with CP335, in the test with DFO2036, in the test with DIV14, in the test on DIV17, with DIV30 and in the test with Dd2 was “inactive” throughout. Besides, the Potency result in the test with ECU was “inactive”.
Turning to `O=C/C=C/c1ccccc1`, the Potency entry in the test on CP260, in the test on CP262, with CP265, in the test with CP266, in the test on CP268 and in the test with CP269 was “inactive” each time. Further, the Potency entry in the test with CP286, in the test on CP291, with CP297, in the test with CP305, in the test with CP315 and in the test with CP325 was “inactive” each time. Moreover, the Potency result with CP329, with DFO2036, in the test with DIV14, with DIV17, in the test with DIV30 and in the test with Dd2 was “inactive” each time. Moreover, the Potency entry in the test on ECU is “inactive”.
Regarding `CC(C)(O)C1C2OC(=O)C1C1(O)CC3OC34C(=O)OC2C14C` (centres undefined), the Potency result in the test with CP260, in the test on CP262, in the test on CP265, with CP266, in the test on CP268 and in the test with CP269 was “inactive” in each case. The Potency result with CP286, with CP291, in the test on CP297, in the test with CP305, in the test with CP315 and with CP325 was “inactive” each time. Moreover, the Potency result in the test with CP329, with CP335, in the test with DFO2036, in the test with DIV14, in the test with DIV17 and in the test on DIV30 was “inactive” each time. The Potency result in the test on Dd2 and with ECU was “inactive” throughout.
As for `CC1CCC(C(C)C)C(OC(=O)c2ccccc2N)C1` (centres undefined), the Potency entry with CP260, in the test with CP262, with CP265, in the test with CP266, in the test on CP268 and in the test on CP269 was “inactive” each time. Further, the Potency entry with CP286, with CP291, in the test with CP297, in the test with CP305, with CP315 and in the test with CP325 was “inactive” in each case. The Potency entry with CP329, in the test on CP335, in the test on DFO2036, in the test with DIV17, in the test with DIV30 and with ECU was “inactive” each time.
For `CN1C2CCC1CC(OC(c1ccccc1)c1ccc(Cl)cc1)C2` (centres undefined), the Potency in the test with CP260 is 7.94 µM (active); with CP262 it was 5.36 µM (active); in the test on CP265, 8.91 µM (active); in the test with CP266, 13.5 µM (active); in the test with CP268 it was 9.53 µM (active); in the test with CP269 it was 9.53 µM (active). Further, the Potency is 5.01 µM (active) in the test with CP286; 12 µM (active) with CP291; 8.49 µM (active) in the test on CP297; 12 µM (active) in the test with CP305; 9.53 µM (active) in the test with CP325; 13.5 µM (active) in the test on CP329. For the same molecule, the Potency with CP335 is 6.01 µM (active); in the test on DFO2036, 11.2 µM (active); in the test with DIV14, 7.57 µM (active); in the test with DIV17 it was 7.57 µM (active); with DIV30, 7.57 µM (active); in the test on Dd2 it was 10 µM (active). Also, the Potency with ECU is 6.31 µM (active).
Consider `ClC1C(Cl)C(Cl)C(Cl)C(Cl)C1Cl` (centres undefined), for which the Potency result in the test on CP260, in the test on CP262, in the test on CP265, in the test with CP266, in the test on CP268 and in the test on CP269 was “inactive” in each case. The Potency entry in the test on CP286, with CP291, in the test on CP297, in the test with CP305, in the test on CP315 and in the test on CP325 was “inactive” throughout. The Potency entry with CP329, with CP335, in the test on DFO2036, with DIV17, in the test on DIV30 and in the test on Dd2 was “inactive” throughout. The Potency result in the test with ECU is “inactive”.
Regarding `c1ccc2sc(SNC3CCCCC3)nc2c1`, the Potency result in the test with CP260, in the test with CP262, with CP265, in the test on CP266, with CP268 and with CP269 was “inactive” in each case. Besides, the Potency result with CP286, in the test on CP291, in the test on CP297, in the test with CP305, in the test on CP315 and in the test with CP325 was “inactive” in each case. Also, the Potency result in the test on CP329, in the test on CP335, in the test with DFO2036, in the test with DIV14, with DIV17 and in the test with DIV30 was “inactive” each time. The Potency result in the test with Dd2 and with ECU was “inactive” throughout.
Turning to `N#CN`, the Potency entry with CP260, in the test with CP262, in the test on CP265, in the test with CP266, in the test with CP268 and with CP269 was “inactive” in each case. The Potency result in the test on CP286, in the test on CP291, with CP297, in the test on CP305, in the test on CP315 and in the test on CP325 was “inactive” in each case. Also, the Potency entry with CP329, in the test on CP335, in the test with DFO2036, with DIV14, in the test with DIV17 and with Dd2 was “inactive” throughout. For the same molecule, the Potency result with ECU is “inactive”.
Regarding `O=[N+]([O-])C(Br)(CO)CO`, the Potency result with CP260, in the test with CP262, in the test with CP265, in the test on CP266, in the test with CP268 and with CP269 was “inactive” throughout. Also, the Potency result with CP286, in the test on CP291, in the test with CP297, with CP305, in the test on CP315 and in the test with CP325 was “inactive” throughout. For the same molecule, the Potency entry in the test on CP329, with CP335, in the test with DFO2036, in the test on DIV14, with DIV17 and with DIV30 was “inactive” throughout. The Potency result in the test with Dd2 and with ECU was “inactive” each time.
